# From PubChem
# Pin1 inh = qHTS Assay to Find Inhibitors of Pin1; Pin1 FP peptide displacement, HiFluor488, 10 min; Potency, µM (titrated, usually from 115 µM), actives largely listed as inhibitors; actives 0.009% (n = 390,000); AID 504891, 2011; active means well fitted inhibition curve with a large enough effect in the polarisation, with a control signal flat, not every such curve was filed as active; inconclusive means small, poorly fitted or top-dose-only effect, or effect the other way, or a change in a side signal; inactive means no such curve, though single readings can be large or run the other way; the % refers to the polarisation
# Target sequence (Q13526 whole entry, looked up): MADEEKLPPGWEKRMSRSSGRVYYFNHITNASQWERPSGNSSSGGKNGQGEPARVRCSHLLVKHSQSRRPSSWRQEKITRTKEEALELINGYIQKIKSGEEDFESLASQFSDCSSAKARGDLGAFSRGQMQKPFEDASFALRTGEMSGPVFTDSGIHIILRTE
# VDR inh = Inhibitors of the vitamin D receptor (VDR): qHTS. Potency, µM, hits mostly inhibitors. Vitamin D3 receptor (Homo sapiens), P11473. VDR-SRC2-3 peptide fluorescence polarization, 2 h. actives 0.93% (n = 400,000)
#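 Measured by FP: displacement of SRC2-3 coactivator peptide from VDR by library compounds, following a two-hour ambient incubation.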
# PGK inhibitor = qHTS Assay to Find Inhibitors of Phosphoglycerate Kinase; Phosphoglycerate kinase, glycosomal (Trypanosoma brucei brucei), P07378; PGK/GAPDH coupled, Kinase-Glo luminescence, 60 min; Potency, µM (doses to about 57.5 µM), most hits filed as inhibitors; actives 0.043% (n = 380,000); further: nearly all actives have a fitted effect of over 60% in size
#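 Recombinant glycosomal PGK reaction used 1,3-bisphosphoglycerate generated in-well by GAPDH (100nM final) in 100mM TEA pH 7.6, 5mM MgCl2, 0.01% Tween-20. After 60 minutes at room temperature, ATP was read by Kinase-Glo Plus luminescence end-point.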
# Tb PFK inh = qHTS Assay to Find Inhibitors of T. brucei phosphofructokinase; ATP-dependent 6-phosphofructokinase (Trypanosoma brucei brucei), O15648; T. brucei PFK, ADP-Glo luminescence; Potency, µM (series often up to 57.5 µM), usual class: inhibitors; actives 0.17% (n = 330,000); AID 485367, 2010; further: nearly all actives have a fitted effect of over 60% in size
# Target sequence (O15648 whole entry, looked up): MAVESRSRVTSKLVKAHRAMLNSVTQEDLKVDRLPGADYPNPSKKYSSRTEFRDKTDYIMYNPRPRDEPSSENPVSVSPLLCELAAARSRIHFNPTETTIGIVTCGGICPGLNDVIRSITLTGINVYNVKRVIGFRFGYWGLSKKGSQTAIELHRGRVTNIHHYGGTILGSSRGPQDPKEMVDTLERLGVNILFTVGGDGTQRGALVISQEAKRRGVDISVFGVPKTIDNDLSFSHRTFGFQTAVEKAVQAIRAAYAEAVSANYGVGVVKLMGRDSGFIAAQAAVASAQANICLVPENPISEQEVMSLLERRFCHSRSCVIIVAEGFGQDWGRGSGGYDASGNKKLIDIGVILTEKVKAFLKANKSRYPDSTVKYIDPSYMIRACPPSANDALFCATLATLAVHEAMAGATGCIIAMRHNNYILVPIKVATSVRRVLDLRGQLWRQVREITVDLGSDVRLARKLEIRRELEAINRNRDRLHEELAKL
#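 Compounds were pin-transferred as a titration series up to 57 uM into substrate buffer (0.5 mM F6P, 0.1 mM ATP, pH 8.0), then 1.25 nM PFK was added and reactions ran 45 min before ADP-Glo detection.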
# GLS inhibitor = qHTS for Inhibitors of Glutaminase (GLS); actives 0.21% (n = 410,000); AID 624170, 2012; Glutaminase kidney isoform, mitochondrial (Homo sapiens), O94925; Potency, µM (titrated, usually from 45.5 µM), usual class: inhibitors; GLS enzymatic activity, qHTS titration
#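 Enzyme dispensed in phosphate buffer (45 mM, pH 8.2, 0.02% Tween-20), compounds pinned in, then 1 mM L-glutamine solution and the glutamate oxidase–HRP–Amplex Red mix added; fluorescence read immediately and again after 30 min at room temperature.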
# Hits are given with their value; i = inactive; ? = inconclusive; nt = no result given; ! = a repeat was not active. Shown are actives, neighbours in structure and some others; about 1.1% of the full set was active somewhere. Unless noted, the call rests on the fitted dose curve; in most records, active means well fitted curve in the direction sought with a large enough effect; inconclusive means small, poorly fitted or top-dose-only effect, or another doubt; inactive means no such curve, though single readings can be large; an effect the other way counts as inactive or inconclusive.
SMILES,Pin1 inh,VDR inh,PGK inhibitor,Tb PFK inh,GLS inhibitor
COc1ccc(CN2C(=O)NC(=O)/C(=C\c3cc(OC)c(OC)c(OC)c3)C2=O)cc1,i,50µM,i,i,i
Cc1cc(O)ccc1Cl,nt,i,nt,nt,i
C[C@@H]1O[C@@H](O[C@H]2CC[C@@H](O[C@H]3[C@H](O)C[C@H](c4ccc5c(c4O)C(=O)C4=C(C5=O)[C@@]5(O)C(=O)C[C@](C)(O[C@H]6CC[C@H](O[C@H]7C=CC(=O)[C@H](C)O7)[C@H](C)O6)C[C@@]5(O)C=C4)O[C@@H]3C)O[C@H]2C)C=CC1=O,nt,2µM,nt,nt,nt
CC(=O)c1ccc2c(c1)C1C(Cl)C(Sc3ccccc3[N+](=O)[O-])CC1C(C(=O)O)N2 (stereo not given),?,i,?,i,i
c1ccc2sc(C3(NCC4CC4)CCCCC3)cc2c1,nt,i,nt,nt,nt
O=C(NC1CCCCC1)Oc1cc2oc(=O)sc2cc1Cl,i,32µM,i,i,i
O=C(Nc1cccc(OC(=O)N2CCOCC2)c1)N1CCOCC1,i,i,i,i,i
S=C(S)N1CCCC1,i,20µM!,i,i,i
CCCCn1c(N)c(C(=O)NCc2cccs2)c2nc3ccccc3nc21,i,89µM,i,i,i
CNCCc1ccc(O)c(O)c1,i,?,i,nt,i
COc1ccc(NC(=O)N2CCC3(CC2)CCN(C(=O)Oc2ccccc2)CC3)cc1,nt,i,nt,nt,nt
CC(C)CCCC1(C)C=Cc2c(O)c3c(c(CCC(C)C)c2O1)OC12C(CC4CC1C(C)(C)OC2(CCC(C)C(=O)O)C4O)C3=O (stereo not given),nt,i,nt,nt,nt
O=C1Nc2ccc(Cl)cc2C(c2ccccc2Cl)=NC1O (stereo not given),nt,i,nt,nt,i
Oc1c(Cl)c(Cl)c(Cl)c(Cl)c1Cl,i,89µM,i,nt,i
COc1ccc(CC(=O)N2CCN(C)CC2)cc1OC,i,i,nt,i,i
Cn1c(O)c(/C=C2\C=c3ccccc3=NC2=O)c(=O)n(C)c1=O,i,79µM,i,i,i
COc1cccc2c1C(=O)c1c(O)c3c(c(O)c1C2=O)C[C@@](O)(C(=O)CO)C[C@@H]3O[C@H]1C[C@H](N)[C@H](OC2CCCCO2)[C@H](C)O1 (stereo not given in full),nt,i,nt,nt,16µM
CN1CCCCC1Cn1cc(C(=O)c2cc([N+](=O)[O-])ccc2I)c2ccccc21 (stereo not given),nt,i,nt,nt,nt
COc1ccc(Br)cc1C1SCC(=O)Nc2c1c(C)nn2-c1ccccc1C (stereo not given),i,i,nt,nt,i
CC(=O)Nc1c2sscc-2n(C)c1=O,nt,40µM,nt,nt,nt
N#Cc1ccc(NC(=O)CN2CCN(C(=O)c3cccs3)CC2)cc1Cl,i,i,i,i,i
CC(C)=CCCC1(C)C=Cc2c(O)c3c(c(CC=C(C)C)c2O1)OC12C(=CC4CC1C(C)(C)OC2(C/C=C(/C)C(=O)O)C4=O)C3=O (stereo not given),nt,2.2µM,nt,nt,nt
O=C(NCc1ccccn1)c1ccccc1Cl,i,i,i,i,i
C/C(=C(/CCOC(=O)C(C)C)SS/C(CCOC(=O)C(C)C)=C(\C)N(C=O)Cc1cnc(C)nc1N)N(C=O)Cc1cnc(C)nc1N,nt,16µM,nt,nt,i
CC(C)(C)OC(=O)N1CC(O)CC1C(=O)OCC(=O)c1ccc(-c2ccccc2)cc1 (stereo not given),?,i,i,i,i
SMILES,Pin1 inh,VDR inh,PGK inhibitor,Tb PFK inh,GLS inhibitor
C[N+](C)(C)CC#CCOC(=O)Nc1cccc(Cl)c1,i,50µM!,i,nt,i
NC(=O)CI,nt,79µM,nt,nt,nt
O=C(Nc1cccc(C(=O)Nc2cc(C(=O)Nc3ccc([S+](=O)([O-])[O-])c4cc([S+](=O)([O-])[O-])cc(SOOO)c34)ccc2F)c1)Nc1cccc(C(=O)Nc2cc(C(=O)Nc3ccc([S+](=O)([O-])[O-])c4cc([S+](=O)([O-])[O-])cc([S+](=O)([O-])[O-])c34)ccc2F)c1,nt,40µM,nt,nt,nt
CCC1(C)CC(C(N)=S)CCO1 (stereo not given),i,20µM,i,?,?
Brc1c(Br)c(Br)c2n[nH]nc2c1Br,nt,45µM,nt,nt,nt
COCCN1C(=O)NC(=O)/C(=C\c2ccc(F)cc2)C1=O,i,i,i,i,i
O=C(O)c1cccc2c1NC(C(=O)O)C1CC(Sc3ccccc3[N+](=O)[O-])C(Cl)C21 (stereo not given),nt,i,11µM,?,7.1µM
Cc1ccc(N2C(=O)/C(=C/c3ccc(CN(CCC#N)S(C)(=O)=O)o3)C(=O)NC2=S)cc1,?,?,?,i,11µM
COc1ccc(CN2C(=O)NC(=O)/C(=C/c3ccc([N+](=O)[O-])s3)C2=O)cc1,?,22µM,?,i,i
CC(C)=CCCC1(C)C=Cc2c(O)c3c(c(CC=C(C)C)c2O1)OC12C(=CC4CC1C(C)(C)OC2(C/C=C(/C)C(=O)O)C4O)C3=O (stereo not given),nt,2.8µM,nt,nt,nt
O=[N+]([O-])/C=C/c1c(Cl)cccc1Cl,i,20µM,i,nt,7.9µM
N#Cc1ncc(N=Cc2ccc(N(CCCl)CCCl)cc2)s1,i,i,i,nt,i
CN1CC[C@@]2(CCCN(C(=O)c3ccncc3)C2)C1,nt,i,nt,nt,nt
O=C1NC(=O)N(Cc2ccc(F)cc2)C(=O)/C1=C\c1ccc([N+](=O)[O-])s1,10µM,?,i,i,i
N[C@@H](CCCCP(=O)(O)O)C(=O)O,nt,i,nt,nt,nt
CCCN1CCO[C@@H]2c3cc(O)ccc3OC[C@@H]21,nt,i,nt,nt,nt
COc1cc(C=C2C(=O)NC(=O)NC2=O)ccc1OCc1ccc([N+](=O)[O-])cc1,i,?,i,i,?
CCOC(=O)CC(SP(=S)(OC)OC)C(=O)OCC (stereo not given),nt,28µM,nt,nt,i
CCN(CC)c1ccc(N=Cc2c(O)[nH]c(=O)[nH]c2=O)cc1,?,79µM,i,i,i
Cn1nnc2cc(NC(=O)Nc3cccc(Cl)c3)ccc21,i,i,i,i,i
O=C1NC(=O)N(Cc2ccco2)C(=O)/C1=C/c1ccc(-c2cccc([N+](=O)[O-])c2)o1,?,14µM,?,i,i
O=C(Cc1cc(=O)[nH]c(=O)[nH]1)N1CCN(CCO)CC1,?,i,i,i,i
Nc1c(C(=O)NCCCc2ccccc2)c2nc3ccccc3nc2n1Cc1cccs1,i,79µM,i,i,i
C[C@H]1CC[C@@H]2[C@@H](C)[C@H]3[C@H](C[C@H]4[C@@H]5CC=C6CC(O[C@@H]7O[C@H](CO)[C@H](O)[C@H](O[C@@H]8O[C@H](CO)[C@@H](O)[C@H](O)[C@H]8O)[C@H]7O[C@H]7O[C@@H](C)[C@H](O)[C@@H](O)[C@H]7O)CC[C@]6(C)[C@H]5CC[C@]34C)N2C1 (stereo not given in full),nt,?,nt,nt,i
